Source: PubChem BioAssay
Vaccinia mCherry – vaccinia inhibition (mCherry reporter); Vaccinia virus mCherry reporter infection, fluorescence; Potency, µM (top dose mostly 36.5 µM), inactives show at the highest dose activity change, negative = inhibition, most hits filed as inhibitors; 310,000 tested, 0.63% active; calls by dose curve; tested in A549 cells; also: potency is read from the fitted curve at half-maximal effect; nearly all actives have a fitted effect of over 35% in size
HCV inh – HCV inhibition; Huh7.5.1 HCVcc-Cre infection, luciferase reporter, 44 h; AID 651820; Potency, µM (highest dose often 41.8 µM), inactives show at the highest dose activity change, negative = inhibition, usual class: inhibitors; 340,000 tested, 3.4% active; active = well fitted inhibition curve with a large enough effect; inconclusive = small, poorly fitted or top-dose-only effect, or another doubt; inactive = no such curve, though single readings can be large or run the other way; also: potency is read from the fitted curve at half-maximal effect
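HCVcc-Cre virus at an moi near 0.5 was added right after compound to cells cultured 4 h from seeding (1,000 cells/well). Luciferase activity was determined 44 h later, 15 min after substrate addition at RT.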
Lassa entry inh – Lassa virus entry inhibition. Lassa virus pseudotype entry inhibition, cell reporter. Potency, µM (doses to about 37.9 µM), inactives show top-dose activity change, negative = inhibition, hits mostly inhibitors. 300,000 tested, 1.2% active. AID 540256; calls by dose curve; tested in HEK293 cells; also: potency is read from the fitted curve at half-maximal effect; nearly all actives have a fitted effect of over 50% in size
HCMV inh – human cytomegalovirus inhibition; HFF cells, HCMV-luciferase reporter, 72 h; hits give low values; activity change, negative = inhibition, % at 57.5 µM; 410,000 tested, 4.5% active; AID 1259415; in the data active = activity change below about -60%; inconclusive = no clear call, values can overlap the other calls; inactive = above about -39%
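Screen run at 2 compound doses on HFFs infected with reporter HCMV, MOI 1 PFU/cell. Luciferase activity from cell lysates at 72 h post infection gave inhibition relative to buffer-only and Salinomycin wells.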
Vaccinia Venus – inhibitors of vaccinia virus (Venus reporter); Vaccinia virus Venus reporter expression, fluorescence; Potency, µM (highest dose often 36.5 µM), for the others: at the top dose activity change, negative = inhibition, most hits filed as inhibitors; 330,000 tested, 0.46% active; AID 720580; calls by dose curve; tested in A549 cells; also: potency is read from the fitted curve at half-maximal effect; nearly all actives have a fitted effect of over 30% in size
MARV entry inh – blocks Marburg virus binding to or entry into cells; Potency, µM (top dose mostly 37.8 µM), inactives show at the highest dose activity change, negative = inhibition, actives largely listed as inhibitors; 300,000 tested, 1.8% active; Marburg virus pseudotyped entry inhibition, cell reporter; AID 540276; calls by dose curve; tested in HEK293 cells; also: potency is read from the fitted curve at half-maximal effect
Starred values were filed as active, the others as inactive; i = inactive; ? = inconclusive; · = no result given; [ ] = remark or other dose. In the library only some 7.8% were active in any assay of this set; here they are far more common. % is scaled to controls: 0 for no effect and ±100 for the full control effect.

SMILES | Vaccinia mCherry | HCV inh | Lassa entry inh | HCMV inh | Vaccinia Venus | MARV entry inh
CCCc1[nH]nc2c1C(/C(C)=C/c1ccccc1)C(C#N)=C(N)O2 (centres undefined) | -5% | -11% | -13% | -83* | 0% | ?
NC(=O)N/N=C1\CCS(=O)(=O)c2ccc(F)cc21 | -11% | 6% | ? | -37 | -6% | 17%
COc1cc(/C=C2\SC(=Nc3ccc(O)cc3)NC2=O)cc(OC)c1OC | -6% | 4µM* | ? | -3 | -10% | ?
CC(C)Sc1ncc(Cl)c(C(=O)N(Cc2ccc(N(C)C)cc2)C2CCS(=O)(=O)C2)n1 (centres undefined) | -10% | · | -17%[46.1 µM] | -3 | -16% | ?
Cn1c(=O)c2c(nc(SCC(=O)N3CCc4ccccc43)n2Cc2ccccc2)n(C)c1=O | · | 0% | · | · | · | ·
Nc1c(Cl)cc(/C=C2\C=Cc3ccccc32)cc1Cl | 33% | · | · | · | -11% | ·
C=CCNC(=S)N/N=C/c1ccc(N(CC)Cc2ccccc2)cc1 | ? | ? | 16µM* | -12 | ? | 12µM*
C[C@H]1[C@@H](NS(=O)(=O)c2ccc3ccccc3c2)CC[C@@]23CCCN2C(=O)CCC[C@@H]13 | · | · | · | -21 | · | ·
O=C(NCCSCc1ccc(Cl)cc1Cl)c1ccc(CN2CCOCC2)cc1 | -19% | 11µM* | ? | ? | ? | ?
COc1ccccc1NS(=O)(=O)c1cc([N+](=O)[O-])ccc1N/N=C/c1c[nH]c2ccccc12 | · | 16µM* | -4% | -31 | · | ?
COCC(C)n1c(SCC(=O)c2cc(C)n(C)c2C)nc2ccccc2c1=O (centres undefined) | -25% | ? | · | -7 | -19% | ?
O=c1c2ccccc2c(-c2ccc(O)cc2)nn1-c1cccc(C(F)(F)F)c1 | ? | ? | ? | ? | 11µM* | ?
Cc1nn(Cc2ccccc2)c(Cl)c1C(=O)OCC(=O)Nc1cccc2ccccc12 | i | -21% | 8% | -16 | -1% | ?
Cc1cc(-c2ccnc(-n3ncc(C(=O)NCc4cccnc4)c3C3CC3)n2)c(C)s1 | -12% | · | · | · | 6% | ·
Cc1ccc(-c2noc(CN(C(=O)c3cccs3)C(C)C)n2)cc1 | -1% | ? | -16% | -2 | -17% | -17%
Cc1c(NC(=O)c2cnn3c(C(F)(F)F)cc(-c4ccco4)nc23)c(=O)n(-c2ccccc2)n1C | · | 11% | -11% | -62* | -20% | -14%
Cc1ccc(SCCCCN2CCNCC2)cc1 | · | 11µM* | 29% | -1 | · | ?
CC(=O)N1CCc2cc(S(=O)(=O)Nc3cccc(C(F)(F)F)c3)ccc21 | ? | 13µM* | ? | ? | ? | ?
CN(C)CCN(C(=O)c1ccc(S(=O)(=O)N(C)c2ccccc2)cc1)c1nc2cc3c(cc2s1)OCCO3 | -12% | -10% | 0% | 57 | -18% | -8%
COc1ccc2c(c1)[C@@H](NC(=O)OCc1ccccc1)[C@H](C)[C@@H](c1ccccc1)N2 | · | · | · | 13 | · | ·
Cc1ccc(C(=O)Nc2ccc3ncccc3c2)cc1 | -11% | -23% | ? | -64* | -17% | ?
CCc1nnc(SC(CC)C(=O)Nc2cc(C)ccc2C)c2cc3occc3n12 (centres undefined) | -7% | · | 14%[46.1 µM] | -5 | -12% | ·
COc1ccc(Cn2c(SCC#N)nc3ccc(N4CCOCC4)cc3c2=O)cc1 | -23% | 5µM* | -16% | 69 | -12% | -14%[46.1 µM]
Cc1cnc(C)c(-c2cccc3c2OC(CNC(=O)/C=C/c2ccc(F)c(F)c2)C3)n1 (centres undefined) | -15% | · | · | · | -4% | ·
O=C(NCC1CC1)c1cnc(N2CCN(Cc3cccc(F)c3)C2=O)s1 | · | · | · | -99* | · | ·
SMILES | Vaccinia mCherry | HCV inh | Lassa entry inh | HCMV inh | Vaccinia Venus | MARV entry inh
Cc1cc(C)c(NS(=O)(=O)c2ccccc2)c(C)c1NS(=O)(=O)c1ccccc1 | -28% | ? | ? | -72* | -14% | ?
CCCc1[nH]nc2c1C(c1ccccc1OC)C(C#N)=C(N)O2 (centres undefined) | -12% | 14% | 23% | 36 | -20% | 3%
Nc1nc(CCl)nc(Nc2ccccc2)n1 | · | ? | · | -91* | · | ·
Cc1cc(C)c(C)c(S(=O)(=O)N2CCNCC2)c1C | -26% | -18% | -7% | -31 | -21% | ?
CCNc1nc(N2CCCN(C)CC2)nc2cc(OC)c(OC)cc12 | ? | · | · | · | -28% | ·
Cc1ccn(-c2ccc([N+](=O)[O-])cc2)n1 | · | 6% | -11% | -88* | · | 15%
Cc1ccc(S(=O)(=O)N2CCC(c3nnc(-c4cccc(C)c4)o3)CC2)cc1 | -12% | · | -23%[46.1 µM] | -92* | -10% | -4%[46.1 µM]
O=C1/C(=C/c2ccccc2)CCC1C1CCCC1 (centres undefined) | -11% | 6% | ? | -34 | -13% | ?
CCn1cc(S(=O)(=O)N2CCCC2)cn1 | -13% | -1% | 7%[46.1 µM] | 28 | 3% | -10%[46.1 µM]
COc1ccc(OC)c(S(=O)(=O)Nc2ccc(-c3ccc4nncn4n3)cc2)c1 | 8.9µM* | ? | -14% | ? | 10µM* | ?
Cc1ccc(S(=O)(=O)NCC2CCCO2)cc1 (centres undefined) | -14% | 21% | 10% | 18 | -10% | 29%
COc1ccc(NC(=O)Nc2cccc(F)c2)c(OC)c1 | -1% | -27% | 24%[46.1 µM] | 30 | -18% | 16%[46.1 µM]
COc1cccc(NC(=O)C2CCCN(S(=O)(=O)c3cn(C(C)C)cn3)C2)c1 (centres undefined) | i | · | 5%[46.1 µM] | 8 | -10% | ·
COCCNC(=S)Nc1cc(OC)c(NC(=O)c2ccco2)cc1OC | -20% | 13µM* | 6% | -34 | -8% | 0%
Cc1ccc(CN2CCC(C3(c4ccccn4)NC(=O)N(CC4CCCO4)C3=O)CC2)cc1C (centres undefined) | -4% | · | · | · | -17% | ·
CCOc1ccc(-c2c(C)n(-c3ccc(OCC)cc3)c3[n+]2CCCCC3)cc1 | -20% | 2.5µM* | ? | -95* | -18% | ?
COC(=O)[C@]12CCCCC=C1N(Cc1cccc3ccccc13)C(=O)[C@H](CC(=O)NCc1ccc(OC)c(OC)c1)C2 | ? | · | · | -86* | -26% | ·
O=S(=O)(c1ccc(-c2cnc(C3CC3)o2)cc1)N1CCN(c2ccc(F)cc2)CC1 | ? | · | 7.9µM* | -77* | -20% | ·
COc1ccc(-c2nc(SCC(=O)Nc3ccc4c(c3)OCO4)c(-c3ccc(OC)cc3)[nH]2)cc1 | ? | · | 0%[46.1 µM] | -90* | ? | 7%[46.1 µM]
COc1ccc(N2CCN(C(=O)CCn3c(=O)c4cccn4c4cccnc43)CC2)cc1 | -9% | · | 16%[46.1 µM] | -25 | -14% | ·
CCN(CC)CCN(C(=O)c1ccc(C(=O)c2ccccc2)cc1)c1nc2cc3c(cc2s1)OCO3 | ? | -9% | 21%[46.1 µM] | 37 | -6% | -13%[46.1 µM]
Nc1nc(CSC(=S)N2CCCCC2)nc(Nc2ccccc2)n1 | i | -2% | ? | -1 | -8% | ?
O=C(OCc1cccc(C(F)(F)F)c1)c1cc([N+](=O)[O-])ccc1N1CCOCC1 | -5% | ? | 0% | -31 | -8% | -22%
